Test results as given in PubChem BioAssay (NCI).
Compounds without any hit were thinned out: in the full panel of roughly 79,000, 15% have a hit. Values without a mark were called inactive. Calls of active or inactive are those of the source. Rule as the data show it: active = growth inhibition above about 70%; inactive = the rest.

Tests used:
[1] = NCI Yeast Anticancer Drug Screen. Data for the rad50 strain (AID 155);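 also: 0% = growth of vehicle-only cultures of the same strain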; conditions: S. cerevisiae rad50 strain growth inhibition, hits give high values
Summary of the method: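 Growth of the mutant yeast was measured after compound exposure and referenced to vehicle-treated cultures.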

[2] = NCI Yeast Anticancer Drug Screen. Data for the mec2-1 strain (AID 157); conditions: S. cerevisiae mec2-1 strain, hits give high values
Summary of the method: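 Each compound was tested on mec2-1 yeast, a strain altered in DNA damage repair or cell cycle control. Growth inhibition is reported relative to vehicle.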

[3] = NCI Yeast Anticancer Drug Screen. Data for the sgs1 mgt1 strain (AID 161);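 also: 0% = growth of cultures given vehicle only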; conditions: S. cerevisiae sgs1 mgt1 strain, hits give high values
Summary of the method: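 Test agents were incubated with a DNA-repair-mutant yeast strain. Growth was then read and compared against vehicle-treated controls.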

[4] = NCI Yeast Anticancer Drug Screen. Data for the cln2 rad14 strain (AID 165);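 also: 0% = growth equal to vehicle treated cultures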; conditions: S. cerevisiae cln2 rad14 strain, hits give high values
Summary of the method: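 Test compounds were added to cln2 rad14 yeast cultures; inhibition of growth was then determined by comparison with vehicle treatment.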

[5] = NCI Yeast Anticancer Drug Screen. Data for the bub3 strain (AID 167); conditions: S. cerevisiae bub3 mutant strain, hits give high values
Summary of the method: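 Whole-cell yeast assay. The mutant strain was incubated with compounds, and growth inhibition was determined by comparison with vehicle-treated cells.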

[6] = NCI Yeast Anticancer Drug Screen. Data for the mlh1 rad18 strain (AID 175); conditions: S. cerevisiae mlh1 rad18 strain growth inhibition, hits give high values
Summary of the method: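 Inhibition values reflect reduced growth of mutant yeast versus vehicle-treated controls following compound exposure; the mutations affect DNA damage repair.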

[7] = at 5.0 µM (retest, dose inferred, filed as 0.5)
[8] = at 50.0 µM (retest, dose inferred, filed as 5.0)

Structure (SMILES)	growth inhibition [1, 7]	growth inhibition [1, 8]	growth inhibition ([1]; at 50.0 µM)	growth inhibition [2, 7]	growth inhibition [2, 8]	growth inhibition ([2]; at 50.0 µM)	growth inhibition [3, 7]	growth inhibition [3, 8]	growth inhibition ([3]; at 50.0 µM)	growth inhibition [4, 7]	growth inhibition [4, 8]	growth inhibition ([4]; at 50.0 µM)	growth inhibition [5, 7]	growth inhibition [5, 8]	growth inhibition ([5]; at 50.0 µM)	growth inhibition [6, 7]	growth inhibition [6, 8]	growth inhibition ([6]; at 50.0 µM)
O=C1C=C(Br)C(=O)C12CCc1ccccc12 (configuration not stated)	99% (active)	99% (active)	99.7% (active)	100% (active)	99% (active)	99.8% (active)	93% (active)	100% (active)	99.5% (active)	99% (active)	99% (active)	99.3% (active)	99% (active)	99% (active)	99.6% (active)	99% (active)	99% (active)	99.5% (active)
CCC[CH2][Sn]([CH2]CCC)([O]C(=O)c1cc(OC)c(OC)cc1OC)[O]C(=O)c1cc(OC)c(OC)cc1OC	88% (active)	88% (active)	89.8% (active)	90% (active)	90% (active)	91.5% (active)	87% (active)	87% (active)	90.1% (active)	79% (active)	79% (active)	91.2% (active)	85% (active)	85% (active)	87.2% (active)	84% (active)	84% (active)	89.5% (active)
N#CC#Cc1cccc(C#CC#N)c1	98% (active)	98% (active)	98% (active)	99% (active)	99% (active)	98.9% (active)	99% (active)	99% (active)	50%	99% (active)	98% (active)	98.8% (active)	98% (active)	98% (active)	98.9% (active)	99% (active)	98% (active)	99.2% (active)
FC(F)(F)c1ccc(NC(=S)SCc2ccc3c(c2)OCO3)cc1	-5%	0%	74.5% (active)	-5%	-1%	95% (active)	-3%	25%	93.3% (active)	-11%	-15%	86.3% (active)	-8%	-6%	87% (active)	-8%	24%	93.2% (active)
CC1=C(C(=O)OCCc2ccc([N+](=O)[O-])cc2)C(c2ccccc2[N+](=O)[O-])C(C(=O)OC(C)C)=C(C)N1 (configuration not stated)	12%	93% (active)	69.6%	13%	94% (active)	74.3% (active)	1%	87% (active)	75.7% (active)	0%	80% (active)	68.4%	4%	89% (active)	74.6% (active)	10%	94% (active)	68%
CCCCN1C(=O)C[C@H]2[C@@H]3CCc4cc(OCCN5CCCC5)ccc4[C@H]3CC[C@]2(C)C1=O	36%	75% (active)	56.9%	30%	53%	55.4%	66%	90% (active)	71.5% (active)	33%	70% (active)	73.1% (active)	57%	72% (active)	78.6% (active)	68%	78% (active)	63.6%
C=C(Br)CN(C)CC(=C)Br	0%	40%	82% (active)	7%	-19%	-17.1%	4%	-10%	22.2%	-15%	-50%	0.15%	-2%	5%	-15%	-6%	25%	62.5%
O=C1NC(Cc2ccccc2)C(=O)O1 (configuration not stated)	0%	-6%	-2.1%	-2%	-3%	3.35%	-3%	13%	11.1%	-11%	6%	-13.8%	-1%	-2%	43.9%	-1%	-6%	4.25%
CSc1nc2c(c(=O)[nH]1)C1C=C(C)CCC1C(C)(C)C2 (configuration not stated)	-5%	97% (active)	52.1%	-5%	97% (active)	56.1%	0%	97% (active)	56%	-3%	96% (active)	69.2%	10%	97% (active)	53.8%	-10%	97% (active)	51.6%
O=C(c1ccccc1)C1Cc2ccccc2C1=O (configuration not stated)	2%	39%	78.5% (active)	-16%	2%	50.1%	0%	5%	86.5% (active)	3%	1%	19.8%	35%	13%	4.4%	2%	11%	84.2% (active)
Oc1ccc(Cc2ccccc2)cc1Cl	-1%	74% (active)	47.5%	-2%	72% (active)	41.7%	-2%	78% (active)	42.8%	-4%	47%	95% (active)	-6%	54%	97.7% (active)	-1%	85% (active)	41.6%
C=CCc1cccc(/C=N\N=C(/N)NO)c1O	-1%	26%	43.5%	2%	35%	84.5% (active)	3%	59%	41.1%	-6%	26%	48.6%	-4%	8%	70% (active)	-2%	42%	83.2% (active)
O=C(N/C(=C\c1cc(Cl)ccc1Cl)c1nc2ccc(Cl)cc2[nH]1)c1ccccc1	29%	87% (active)	93.2% (active)	17%	82% (active)	96.5% (active)	28%	81% (active)	93.8% (active)	39%	84% (active)	91.9% (active)	31%	87% (active)	94.7% (active)	14%	81% (active)	96.5% (active)
COc1cc(-c2oc(C=Nc3ccccc3)c([N+](=O)[O-])c2-c2ccc(O)c(OC)c2)ccc1O	22%	32%	34.1%	19%	38%	-7.5%	-14%	74% (active)	31.4%	7%	74% (active)	-18.1%	5%	91% (active)	-16.8%	25%	61%	1.65%
Cc1n(CC(C)C)c2c([n+]1CC(=O)c1ccc([N+](=O)[O-])cc1)C(=O)c1ccccc1C2=O	56%	92% (active)	88.2% (active)	25%	98% (active)	90.7% (active)	44%	98% (active)	91.3% (active)	66%	98% (active)	89.8% (active)	84% (active)	98% (active)	89.9% (active)	47%	96% (active)	90.2% (active)
CCCCc1c2c(nc3c1CCCC3O)/C(=C/c1ccccc1)CCC2 (configuration not stated)	0%	42%	50.8%	0%	47%	53.9%	-2%	67%	49.9%	-3%	30%	59.9%	3%	89% (active)	83.7% (active)	1%	71% (active)	80.3% (active)
Sc1c(Br)cc(Br)cc1Br.[Ag]	7%	99% (active)	31.6%	6%	100% (active)	30.9%	26%	99% (active)	72.4% (active)	6%	99% (active)	14.6%	-1%	100% (active)	30.7%	19%	99% (active)	59.5%
CCCOc1cc(C(=O)OCCN(CC)CC)cc(OCCC)c1OCCC	6%	29%	36.9%	6%	19%	15.8%	4%	43%	44.8%	8%	13%	15.1%	-21%	12%	23%	0%	41%	61.8%
COc1ccc2c(c1)C=C([N+](=O)[O-])C(C1OC(C)(C)OC1C1COC(C)(C)O1)O2 (configuration not stated)	17%	12%	7.3%	22%	24%	65.2%	24%	14%	16.5%	19%	11%	45.1%	48%	43%	0.6%	24%	21%	19.8%
